KCNH2 WT inh = inhibitors of human wildtype KCNH2 potassium channel | U2OS, BacMam KCNH2, thallium flux FluxOr; hits give low values | activity change, % at 1.84 µM | 340,000 tested, 0.37% active | AID 720551;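 active means maximum activity change below -70%; inconclusive means maximum activity change between -70% and -50%; inactive means maximum activity change above -50%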; further: on the % scale 0 is the no-effect control and ±100 the full control effect
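U2OS cells were transduced with wild-type KCNH2 virus (2.03 x 10^8 / mL) for 4 h at room temperature, then cultured overnight at 37 C. Thallium flux was read with FluxOr dye. Rate constants were normalized to DMSO controls.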
KCNH2 3.1 block = inhibitors of human KCNH2 3.1 potassium channel isoform; U2OS KCNH2 3.1, thallium flux FluxOr; hits give low values; 340,000 tested, 0.95% active; activity change, % (tested at about 1.8 µM); AID 720553;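 active means maximum activity change below -70%; inconclusive means maximum activity change from -70% to -50%; inactive means maximum activity change above -50%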;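 further: thallium influx rate constant from kinetic fluorescence after stimulation buffer; on the % scale 0 is the no-effect control and ±100 the full control effect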
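Steps: virus added to U2OS suspension (4 h, RT, dark); medium with 10% FBS added, cells plated, 37 C overnight; FluxOr/Red40 loading buffer 45 min RT; stimulation buffer, 2 min kinetic read; rate constant normalized.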
GLP-1R inv ag = acts as inverse agonist at human GLP-1 receptor; 410,000 tested, 1.6% active; Potency, µM (series often up to 38.3 µM), without a hit: at the top dose activity change, negative = inhibition, usual class: inhibitors; HEK293 GLP-1R CRE-luciferase, luminescence, 24 h; GLP-1R form is constitutively active; P43220; AID 624417; further: potency means the concentration at half of the fitted maximal effect; on the % scale 0 is the no-effect control and ±100 the full control effect; nearly all actives have a fitted effect of over 55% in size
Target sequence (P43220 whole entry, looked up): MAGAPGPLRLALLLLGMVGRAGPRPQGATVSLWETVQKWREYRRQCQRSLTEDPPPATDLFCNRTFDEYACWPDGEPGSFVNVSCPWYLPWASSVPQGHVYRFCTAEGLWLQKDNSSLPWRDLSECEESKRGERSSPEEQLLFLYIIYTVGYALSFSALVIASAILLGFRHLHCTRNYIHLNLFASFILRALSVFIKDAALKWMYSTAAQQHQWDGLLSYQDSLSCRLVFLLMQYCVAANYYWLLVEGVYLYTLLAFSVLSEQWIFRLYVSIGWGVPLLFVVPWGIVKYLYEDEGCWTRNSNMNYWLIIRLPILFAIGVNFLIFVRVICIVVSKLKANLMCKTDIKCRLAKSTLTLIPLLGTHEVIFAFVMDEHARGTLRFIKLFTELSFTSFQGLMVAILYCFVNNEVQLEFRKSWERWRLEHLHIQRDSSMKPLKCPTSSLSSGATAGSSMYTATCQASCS
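HEK293 cells stably co-expressing a cAMP-responsive luciferase reporter and constitutively active GLP-1R were seeded, incubated 12 h, then exposed to compounds for 24 h at 37 C. Luminescence was read 12 min after detection reagent; inverse agonists lower signal.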
HEK293 tox = cytotoxic in the GLP-1 receptor inverse agonist counter-screen. Potency, µM (titrated, usually from 38.3 µM), for inactives: at the top dose activity change, negative = inhibition, actives largely listed as inhibitors. HEK293 cAMP-luciferase reporter cells, luminescence, 24 h. 410,000 tested, 0.13% active;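 further: loss of luciferase light is scored as toxicity; potency means the concentration at half of the fitted maximal effect; on the % scale 0 is the no-effect control and ±100 the full control effect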
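Cells in DMEM/10% Nu serum/1% pen-strep, 1536-well format. Pre-incubated 12 h, dosed with 23 nL compound, incubated a further 24 h. Luciferase detection, 12 min at room temp, luminescence.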
GLS inhibitor = glutaminase GLS (human) inhibition | GLS enzymatic activity, qHTS titration | Potency, µM (doses to about 45.5 µM), for inactives: top-dose activity change, negative = inhibition, usual class: inhibitors | 410,000 tested, 0.21% active | O94925; further: potency means the concentration at half of the fitted maximal effect; on the % scale 0 is the no-effect control and ±100 the full control effect
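Two-point fluorescence kinetic (t0, 30 min RT) for hKGA; glutamate detected via glutamate oxidase–HRP–Amplex Red. Substrate: 1 mM L-glutamine solution; buffer 45 mM KH2PO4, pH 8.2.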
GLP-1R agonist = GLP-1 receptor (human) agonism | P43220 | HEK293 GLP-1R CRE-luciferase, luminescence, 4-6 h; cells express a hypersensitive GLP-1R form | Potency, µM (top dose mostly 45.6 µM), inactives show top-dose activation, actives largely listed as activators | 380,000 tested, 0.007% active | AID 624172; further: potency means the concentration at half of the fitted maximal effect; % of control where 0% means no effect
Starred values were filed as active, the others as inactive; i = inactive; ? = inconclusive; · = no result shown; [ ] = remark or other dose. Compounds with a hit are over-represented: about 2.8% of the library has one in this group of screens. Unless noted, the call rests on the fitted dose curve; in most records, active means well fitted curve in the direction sought with a large enough effect; inconclusive means small, poorly fitted or top-dose-only effect, or another doubt; inactive means no such curve, though single readings can be large; an effect the other way counts as inactive or inconclusive.

SMILES	KCNH2 WT inh	KCNH2 3.1 block	GLP-1R inv ag	HEK293 tox	GLS inhibitor	GLP-1R agonist
CCOC(=O)c1c(-c2ccccc2)oc2ccc(OCC)cc12	i	-3	10µM*	4%	-1%	32%
O=C(Nc1cccc2cccnc12)c1ccccc1Br	6	-19	?	0%	-4%	10%
COc1ccccc1NC(=O)c1cccc(S(=O)(=O)N2CCCCCC2)c1	·	·	?	1%	4%	·
Cc1cc(C)nc(NS(=O)(=O)c2ccc(NS(=O)(=O)c3ccccc3)cc2)n1	-4	12	6%	19%	3%	20%
CC(C)(C)c1ccc(-n2ncc3c2CCCC3NC(=O)c2ccco2)cc1 (centres undefined)	-28	-21	10µM*	-2%	-1%	-2%
Cc1cccc(N2CCN(C(=O)c3ccc(S(=O)(=O)N(C)c4ccccc4)cc3)CC2)c1C	11	-13	1µM*	-25%	25%	3%
Cc1cc(C)cc(SCc2noc(C(=O)NCC3CC3)c2C(=O)NCC2CC2)c1	3	-14	8.9µM*	-3%	-2%	7%
Cc1ccc(S(=O)(=O)/N=C2\C=C(Nc3ccc(O)cc3)C(=O)c3ccccc32)cc1	17	-6	4.5µM*	2.8µM*	?	-21%
COc1cc(O)c(C(CCN2CCN(c3ccccc3)CC2)c2ccc3c(c2)OCO3)c(OC)c1 (centres undefined)	?	-90*	?	4%	7%	0%
Cc1ccc(Nc2cc(C(=O)NCc3cccs3)c3ccccc3n2)c(C)c1	·	·	2µM*	-10%	10%	·
CCOC(=O)c1cccc(NC(=O)NC2COc3ccccc3C2)c1 (centres undefined)	·	·	?	-14%	-21%	·
CCCCCCCN1C(Nc2ccccc2)=NC[C@@H]1Cc1ccccc1	-30	-109*	?	2%	0%	13%
CC12CN3CC(C)(CN(C1)C3c1ccccc1F)C2 (centres undefined)	1	-99*	-4%	3%	2%	7%
Cc1cccc(Cn2c(C(=O)OC(C)C)cc3c2ccn3C)c1	13	7	5µM*	3%	-3%	0%
O=C(NCCCn1ccnc1)/C(=C\c1ccc(Br)cc1)NC(=O)c1ccccc1	-125*	-104*	-20%	-3%	34%	-1%
CCOC(=O)C1=C(C)NC(C)=C(C(=O)OCC)C1/C=C/c1ccccc1	7	0	0%	2%	7%	16%
CCC1NC(=O)c2cc3ccccc3cc2-n2c1nc1ccc(OC)cc1c2=O (centres undefined)	17	-19	-2%	5%	-4%	1%
O=C(NCCn1cc(SCc2ccccc2)c2ccccc21)c1ccccc1F	-30	-10	10µM*	-8%	1%	19%
CCc1ccc(C(=O)C(C)OC(=O)c2cccc(S(=O)(=O)N3CCOCC3)c2)cc1 (centres undefined)	-5	-17	?	-6%	-5%	28%
CN(C)CCN(Cc1cccs1)S(=O)(=O)c1csc(C(N)=O)c1	5	9	9%	-2%	9%	6%
CN(CC(=O)Nc1ccc(F)cc1)C(=O)CSc1ncccn1	4	5	5%	1%	2%	-2%
O=C(CN(Cc1ccccc1)C(=O)c1cccc([N+](=O)[O-])c1)Nc1c(Cl)cc(Cl)cc1Cl	7	-87*	2%	-2%	1%	-4%
CC1Cc2ccccc2N1S(=O)(=O)c1nnc(NC(=O)c2ccccc2Br)s1 (centres undefined)	·	·	10µM*	-4%	50%	·
COc1cccc(NC(=O)Nc2cccc(C(=O)O)c2)c1	8	5	2µM*	5%	-23%	-3%
Cc1nc(S/C(=C\c2ccc(OCc3ccccc3Cl)cc2)C(=O)O)n[nH]1	-3	1	8%	6%	19%	-16%
SMILES	KCNH2 WT inh	KCNH2 3.1 block	GLP-1R inv ag	HEK293 tox	GLS inhibitor	GLP-1R agonist
C=CCOc1ccc(C2=NOC(C(=O)Nc3ccc4c(c3)OCCO4)C2)cc1OC (centres undefined)	-189*	4	-28%	3%	-12%	13%
CCCN(CC1CC1)C(=S)NC(=O)c1cc(Br)ccc1Cl	-3	-3	-79%	3.2µM*	14%	-4%
O=C(CC1C(=O)N(c2ccccc2)C(=O)N1CCC1=CCCCC1)Nc1ccc(F)cc1 (centres undefined)	·	·	10µM*	-16%	-6%	·
CCN(c1ccccc1)c1nnc(NC(=O)Nc2ccc(Br)cc2)s1	·	·	11%	1%	-1%	·
CCOC(=O)c1c(CN2CCN(CCO)CC2)n(-c2ccccc2)c2cc(Br)c(O)cc12	-2	-7	2.2µM*	?	-9%	16%
FC(F)c1nc2nc(Cl)c(Cl)nc2[nH]1	-2	9	14µM*	-10%	1%	10%
COc1ccc(Cn2ccc3nc(C)c(C(=O)N4CCN(c5cccc(OC)c5)CC4)cc3c2=O)cc1	·	·	-16%	5%	8%	·
O=C(Nc1ccc(N2CCN(C(=O)c3ccco3)CC2)c(Cl)c1)c1cc2ccccc2o1	-24	-113*	?	?	-6%	-17%
CC(=O)Nc1c(F)cc(Br)cc1F	2	-95*	-24%	18%	-6%	0%
Cc1csc(N=Nc2ccc(N(C)C)cc2)[n+]1[O-]	-6	3	?	4µM*	0%	-7%
CC(C)NC(=O)C1(C)CCN1C(=O)Cc1ccc(-c2ccccc2)cc1 (centres undefined)	·	·	-15%	8%	-6%	7%
C=CS(=O)(=O)O	·	·	·	·	-1%	-4%
CCOc1ccc(NC(=O)N2CCC(n3nnc4ccccc43)CC2)cc1	i	-83*	1%	0%	1%	8%
N#Cc1cccc(NC(=O)C2CCN(S(=O)(=O)c3ccc4[nH]c(=O)ccc4c3)CC2)c1	·	·	10%	6%	3%	-6%
Cc1ccc2nc(SC(C(=O)Nc3ccc(F)cc3)c3ccccc3)[nH]c2c1 (centres undefined)	-2	-4	5.6µM*	?	-1%	-18%
COc1cccc(NC(=O)CN(C)CC(=O)Nc2ccc(Br)cc2)c1	-3	?	-2%[0.307 µM]	-3%[0.307 µM]	7%	-7%
O=C(CCNC(=O)c1ccc(Br)cc1)NNC(=O)c1ccccc1	4	-3	?	-3%	-6%	-5%

Assay outcomes (PubChem BioAssay)
